Results on 58 compounds are retold here after the supplement of paper PMC11634586.

Structures are written as SMILES. Structures can show the parent of a compound that is named as a salt. Unmarked numbers belong to inactive results.

The assay deals with NCI-H1688. As to the kind of experiment: inhibition of cell viability relative to untreated control (fraction); higher = stronger growth inhibition, active = 0.5 or more. The note with it: 30 µM; 24 h. In outline:
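Values are inhibition of cell viability expressed as a fraction, derived from viability normalised to untreated cells. NCI-H1688 small cell lung cancer cells in 96-well plates were exposed to a natural compound library (TargetMol) at 30 µM for 24 h at 37°C with 5% CO2, and Cell Counting Kit-8 absorbance at 450 nm was then read.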

For the compound `Oc1cc(O)c2c(c1)O[C@H](c1cc(O)c(O)c(O)c1)[C@H](O)C2` [Epigallocatechin], the “inhibition of cell viability” value was -0.059.

Regarding `CC[C@@]1(O)C(=O)OCc2c1cc1n(c2=O)Cc2cc3cc(O)ccc3nc2-1` [Hydroxy Camptothecine], the “inhibition of cell viability” value was 0.97 (active). The value for `O=c1c(O)c(-c2ccc(O)c(O)c2)oc2cc(O)cc(O)c12` [Quercetin] was 0.68 (active). To `C=C1C(=O)O[C@@H]2C[C@@]3(C)CCCC(=C)[C@@H]3C[C@H]12` [Isoalantolactone] belongs 0.867 (active); to `NC(=O)c1cccnc1` [Nicotinamide], 0.0846; to `O=C(O)[C@H]1O[C@@H](Oc2cc3oc(-c4ccccc4)cc(=O)c3c(O)c2O)[C@H](O)[C@@H](O)[C@@H]1O` [Baicalin], -0.127. As for `O=C(O)C=CC=Cc1ccccc1` [5-Phenyl-2,4-pentadienoic acid], the “inhibition of cell viability” value is -0.102. The value for `O=C(O)c1cc(=O)[nH]c(=O)[nH]1` [Orotic acid] was -0.0262; that for `CC(=O)O[C@]1(C(C)=O)CC[C@H]2[C@@H]3C[C@H](C)C4=CC(=O)CC[C@]4(C)[C@H]3CC[C@@]21C` [Farlutin] was 0.01. To `OC1OC[C@@H](O)[C@@H](O)[C@@H]1O` (stereo partly drawn) [D(-)-Arabinose] belongs 0.0239; to `COc1ccccc1O` [Guaiacol], -0.0875. To `NCCCS(=O)(=O)O` [Homotaurine] belongs 0.357. Take `COc1ccc(-c2cc(=O)c3c(O)cc(O)cc3o2)cc1O` [Diosmetin]: the “inhibition of cell viability” value was 0.314. The value for `Oc1ccc(/C=C/c2cc(O)cc(O)c2)cc1` [Resveratrol] was 0.49. To `COc1ccc(CCC(=O)c2c(O)cc(O[C@@H]3O[C@H](CO)[C@@H](O)[C@H](O)[C@H]3O[C@@H]3O[C@@H](C)[C@H](O)[C@@H](O)[C@H]3O)cc2O)cc1O` [Neohesperidin Dihydrochalcone (Nhdc)] belongs -0.0245; to `COc1ccc2cc1Oc1ccc(cc1)C[C@H]1c3cc(c(OC)cc3CCN1C)Oc1c(O)c(OC)cc3c1[C@H](C2)N(C)CC3` [Fangchinoline], 0.969 (active); to `O=C1/C(=C2\Nc3ccccc3C2=O)Nc2ccccc21` [Indigo], -0.275. The value for `COc1cc(CCC(=O)O)ccc1O` [Hydroferulic acid] was 0.0171; that for `COc1cc(OC)c2ccc(=O)oc2c1` [Citropten] was -0.00623. As for `COc1cc(C(C)=O)ccc1O` [Acetovanillone], the “inhibition of cell viability” value is 0.213.

With `C[C@H](CCC(=O)O)[C@H]1CC[C@H]2[C@@H]3CC[C@@H]4C[C@H](O)CC[C@]4(C)[C@H]3CC[C@]12C` [Lithocholic acid], the “inhibition of cell viability” value is -0.0194.

`CC1CCC2(O)C(C)(C)C3CCC2(C)C1C3` (stereo not drawn) [Patchouli alcohol]: the “inhibition of cell viability” value is 0.0152. Take `O=c1c(-c2ccc(O[C@@H]3O[C@H](CO)[C@@H](O)[C@H](O)[C@H]3O)cc2)coc2cc(O)cc(O)c12` [Sophoricoside]: the “inhibition of cell viability” value was 0.495. To `Nc1nc(=O)c2c([nH]1)NCC(CNc1ccc(C(=O)N[C@@H](CCC(=O)O)C(=O)O)cc1)N2C=O` (stereo partly drawn) [Calcium folinate] belongs 0.028. The value for `Nc1ncnc2c1ncn2[C@@H]1O[C@H](COP(=O)(O)OP(=O)(O)OP(=O)(O)O)[C@@H](O)[C@H]1O` [Adenosine disodium triphosphate] was 0.0565; that for `CC1(C)C2CCC1(C)C(O)C2` (stereo not drawn) [Borneol] was 0.16; that for `CC1(C)CC[C@]2(C(=O)O)[C@H](O)C[C@]3(C)C(=CC[C@@H]4[C@@]5(C)CC[C@H](O)C(C)(C)[C@@H]5CC[C@]43C)[C@H]2C1` [Echinocystic acid] was 0.139. The value for `COc1cc2c(c(OC)c1OC)-c1c(cc3c(c1OC)OCO3)CC(C)C(C)C2` (stereo not drawn) [Schizandrin B] was -0.0395; that for `C=C[C@@]1(C)CC(=O)[C@]2(O)[C@@]3(C)[C@@H](O)CCC(C)(C)[C@@H]3[C@H](O)[C@H](OC(C)=O)[C@@]2(C)O1` [Forskolin] was 0.166; that for `CC[C@@]1(O)C(=O)OCc2c1cc1n(c2=O)Cc2cc3cc(O)ccc3nc2-1` [10-Hydroxycamptothecin] was 0.98 (active). Take `CC1(C)O[C@H]2CC(=O)OC[C@]23[C@H]2CC[C@@]4(C)[C@H](c5ccoc5)OC(=O)[C@H]5O[C@]54[C@]2(C)C(=O)C[C@@H]13` [Limonin]: the “inhibition of cell viability” value is -0.0414. On to `Oc1cc(O)c2c(c1)O[C@H](c1ccc(O)c(O)c1)[C@@H](O)C2` [Cianidanol], for which the “inhibition of cell viability” value is 0.298. To `COc1ccc([C@@H]2CC(=O)c3c(O)cc(O[C@@H]4O[C@H](CO[C@@H]5O[C@@H](C)[C@H](O)[C@@H](O)[C@H]5O)[C@@H](O)[C@H](O)[C@H]4O)cc3O2)cc1O` [Hesperidin] belongs 0.0198. The value for `COc1ccc(-c2cc(=O)c3c(OC)c(OC)c(OC)c(OC)c3o2)cc1OC` [Nobiletin] was 0.293. To `CC(C)(CO)[C@@H](O)C(=O)NCCCO` [Dexpanthenol] belongs -0.126. As to `CC1(C)CC[C@]2(C(=O)O)CC[C@]3(C)C(=CC[C@@H]4[C@@]5(C)CC[C@H](O)[C@@](C)(CO)[C@@H]5CC[C@]43C)[C@@H]2C1` [Hederagenin], the “inhibition of cell viability” value is 0.274. On to `O=C1c2c(O)cc(O)cc2O[C@H](c2cc(O)c(O)c(O)c2)[C@H]1O` [Dihydromyricetin], for which the “inhibition of cell viability” value was 0.596 (active). To `CC1(C)CC[C@]2(C(=O)O)CC[C@]3(C)C(=CC[C@@H]4[C@@]5(C)CC[C@H](O)C(C)(C)[C@@H]5CC[C@]43C)[C@@H]2C1` [Oleanolic Acid] belongs 0.0195. The value for `O=c1cc(-c2ccccc2)oc2c(O)c(O)ccc12` [7,8-Dihydroxyflavone] was 0.694 (active). To `C[C@H]1O[C@@H](O[C@H]2CC[C@@]3(C)[C@@H](CC[C@]4(C)[C@@H]3C=C[C@]35OC[C@@]6(CCC(C)(C)C[C@H]63)[C@@H](O)C[C@]54C)[C@]2(C)CO)[C@H](O)[C@@H](O[C@@H]2O[C@H](CO)[C@@H](O)[C@H](O)[C@H]2O)[C@H]1O` [Saikosaponin A] belongs 1 (active). As for `C=C1C[C@]23C[C@@]1(O)CC[C@H]2[C@@]12C=C[C@H](O)[C@@](C)(C(=O)O1)[C@H]2[C@@H]3C(=O)O` [Gibberellic acid], the “inhibition of cell viability” value is 0.0962. The value for `C[C@H]1[C@H](C)CC[C@]2(C(=O)O[C@@H]3O[C@H](CO[C@@H]4O[C@H](CO)[C@@H](O[C@@H]5O[C@@H](C)[C@H](O)[C@@H](O)[C@H]5O)[C@H](O)[C@H]4O)[C@@H](O)[C@H](O)[C@H]3O)CC[C@]3(C)C(=CC[C@@H]4[C@@]5(C)C[C@@H](O)[C@H](O)[C@@](C)(CO)[C@@H]5[C@H](O)C[C@]43C)[C@H]12` [Madecassoside] was 0.808 (active); that for `COc1cc(O)c(C(C)=O)c(OC)c1` [Xanthoxyline] was -0.308; that for `COc1ccc(-c2coc3cc(O)cc(O)c3c2=O)cc1` [Biochanin A] was -0.0526. The value for `OC[C@@H](O)[C@@H](O)[C@H](O)[C@@H](O)CO` [D-Sorbitol] was -0.224. As for `Cc1[nH]ccc2c1[nH]c1cc(=O)ccc12` [Harmol], the “inhibition of cell viability” value is 0.664 (active).

As for `O=C[C@H](O)[C@@H](O)[C@H](O)CO` (racemic) [DL-Xylose], the “inhibition of cell viability” value is -0.162. The value for `COc1cc(C=O)ccc1OC(C)=O` [Acetylvanillin] was -0.295; that for `COC(=O)C1=CO[C@@H](O[C@@H]2O[C@H](CO)[C@@H](O)[C@H](O)[C@H]2O)[C@@H]2[C@@H](C)[C@@H](O)C[C@H]12` [Loganin] was 0.0696. To `C=CCc1ccc(O)c(-c2ccc(O)c(CC=C)c2)c1` [Honokiol] belongs 0.844 (active); to `O=C(O)c1cc(O)ccc1O` [Gentisic acid], -0.166.

As to `O=C(O)CCCC[C@@H]1SC[C@@H]2NC(=O)N[C@@H]21` [D-Biotin], the “inhibition of cell viability” value is -0.0414. The value for `CC(C)C[C@@H](NC(=O)[C@H](C)NC(=O)CNC(=O)[C@@H](NC=O)C(C)C)C(=O)N[C@@H](C)C(=O)N[C@@H](C(=O)N[C@H](C(=O)N[C@H](C(=O)N[C@@H](Cc1c[nH]c2ccccc12)C(=O)N[C@H](CC(C)C)C(=O)N[C@@H](Cc1c[nH]c2ccccc12)C(=O)N[C@H](CC(C)C)C(=O)N[C@@H](Cc1c[nH]c2ccccc12)C(=O)N[C@H](CC(C)C)C(=O)N[C@@H](Cc1c[nH]c2ccccc12)C(=O)NCCO)C(C)C)C(C)C)C(C)C` [Gramicidin] was 0.981 (active); that for `CN(C)[C@@H]1C(O)=C(C(N)=O)C(=O)[C@@]2(O)C(O)=C3C(=O)c4c(O)cccc4[C@@](C)(O)[C@H]3C[C@@H]12` [Tetracycline hydrochloride] was 0.293.

On to `NCCc1c[nH]cn1` [Histamine], for which the “inhibition of cell viability” value was 0.233. To `O=C(O)c1ccc(O)c(O)c1` [Protocatechuic acid] belongs 0.00558. To `O=c1ccc2ccccc2o1` [Coumarin] belongs -0.151; to `O=c1cc(-c2ccc(O)cc2)oc2cc(O)cc(O)c12` [Apigenin], 0.487.
